Results filed as inconclusive are left out. Calls of active or inactive are those of the source. The calls were made as follows: active = hit-call score of the fitted dose curve at least 0.9, where 1 is the maximum; inconclusive = response in the unintended direction; inactive = score below 0.9.

Assay [1] in a line: Tanguay_ZF_120hpf_AXIS_legacy: (Legacy) Oregon State University Tanguay Lab 120 Hour Post-fertilization zebrafish Assay for Body Axis Malformation (AID 2283635).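 As to AC50: potency for an increased fraction of larvae scored with body axis malformation.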 In short, it runs like this:
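Embryos: 5D wild-type, pronase-dechorionated 4 hpf; static exposure 6–120 hpf, 28C, sealed, dark, 1 embryo/well, 0.64% DMSO. 120 hpf axis malformation scored present/absent; dead embryos excluded. Analysed as gain of signal vs DMSO.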

Assay [2] is described as follows: Tanguay_ZF_120hpf_EYE_legacy: (Legacy) Oregon State University Tanguay Lab 120 Hour Post-fertilization zebrafish Assay for Eye Malformation (AID 2283636).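 Also: binary presence or absence of eye malformation scored by brightfield in 120 hpf larvae.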 In short, it runs like this:
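Dechorionated Tropical 5D zebrafish embryos, one per well from 6 hpf, static exposure to 120 hpf at 28C, 0.64% DMSO. Eye malformation scored present/absent by brightfield; dead embryos not scored.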

A short description of assay [3]: Tanguay_ZF_120hpf_SNOU_legacy: (Legacy) Oregon State University Tanguay Lab 120 Hour Post-fertilization zebrafish Assay for Snout Malformation (AID 2283637). The procedure, abridged: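 Dechorionated tropical 5D wild-type zebrafish embryos exposed statically from 6 to 120 hpf at 28C, one per well, in 0.64% DMSO. Snout malformation scored as present/absent by brightfield at 120 hpf; dead embryos not scored.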

Assay [4] is described as follows: Tanguay_ZF_120hpf_JAW_legacy: (Legacy) Oregon State University Tanguay Lab 120 Hour Post-fertilization zebrafish Assay for Jaw Malformation (AID 2283638).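 As to AC50: active means more embryos with jaw malformation than DMSO controls.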 In short, it runs like this: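 Binary jaw-malformation calls at 120 hpf by brightfield imaging; DMSO (0.64% v/v) = baseline. Embryos: 5D wild-type, pronase-dechorionated, one per well from 6 hpf, static exposure, 28C, sealed, dark.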

Assay [5] is described as follows: Tanguay_ZF_120hpf_OTIC_legacy: (Legacy) Oregon State University Tanguay Lab 120 Hour Post-fertilization zebrafish Assay for Otic Vesicle Malformation (AID 2283639). In short, it runs like this:
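Tropical 5D wild-type zebrafish embryos were exposed statically in sealed, foil-covered plates at 28C until 120 hpf, with 0.64% (vol/vol) DMSO final. Otic vesicle malformation was scored present/absent by brightfield microscopy, with DMSO as baseline.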

Assay [6] is described as follows: Tanguay_ZF_120hpf_PE_legacy: (Legacy) Oregon State University Tanguay Lab 120 Hour Post-fertilization zebrafish Assay for Pericardial Edema (AID 2283640).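 As to AC50: potency for increased incidence of pericardial edema versus DMSO baseline.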 In short, it runs like this: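 Static waterborne exposure, 5D wild-type embryos, 28C, to 120 hpf; final DMSO 0.64% (vol/vol). Binary PE call at 120 hpf by brightfield; fitted upward vs DMSO baseline. 5uM trimethyltin chloride as positive control.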

Assay [7] in a line: Tanguay_ZF_120hpf_BRAI_legacy: (Legacy) Oregon State University Tanguay Lab 120 Hour Post-fertilization zebrafish Assay for Brain Malformation (AID 2283641). The procedure, abridged: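 Read-out: binary brain morphology call at 120 hpf (brightfield), fitted in gain-of-signal direction vs DMSO. Wild-type Tropical 5D embryos, static exposure, 28C, 0.64% DMSO final; 5uM trimethyltin chloride as positive control.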

Assay [8] is described as follows: Tanguay_ZF_120hpf_CFIN_legacy: (Legacy) Oregon State University Tanguay Lab 120 Hour Post-fertilization zebrafish Assay for Caudal Fin Malformation (AID 2283649). In short, it runs like this: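 Dechorionated 5D wild-type zebrafish, static exposure 6–120 hpf, 28C, sealed and dark, 0.64% v/v DMSO final. Binary fin-malformation call at 120 hpf, brightfield; gain of signal vs DMSO baseline.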

Assay [9] is described as follows: Tanguay_ZF_120hpf_PIG_legacy: (Legacy) Oregon State University Tanguay Lab 120 Hour Post-fertilization zebrafish Assay for Pigmentation Malformation (AID 2283650). In short, it runs like this: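 Dechorionated Tropical 5D wild-type embryos, one per well from 6 hpf, statically exposed at 28C in the dark until 120 hpf, 0.64% DMSO final. Pigmentation scored present/absent by brightfield microscopy; dead embryos not scored; fitted versus DMSO.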

The nature of assay [10]: Tanguay_ZF_120hpf_TRUN_legacy: (Legacy) Oregon State University Tanguay Lab 120 Hour Post-fertilization zebrafish Assay for Truncated Body (AID 2283655). The procedure, abridged: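 Whole-embryo zebrafish screen: dechorionated 5D embryos, static exposure 6–120 hpf, 28C, sealed foil-covered plates, 0.64% DMSO. Binary truncation call; gain of signal versus DMSO baseline.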

Assay [11] is described as follows: Tanguay_ZF_120hpf_NC_legacy: (Legacy) Oregon State University Tanguay Lab 120 Hour Post-fertilization zebrafish Assay for Notochord and Tail Malformation (AID 2283656). The procedure, abridged: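 Dechorionated 5D zebrafish, 1/well from 6 hpf; static exposure to 120 hpf, 28C, sealed, dark; final DMSO 0.64% v/v. NC scored binary (present/absent); dead embryos not scored. Fit vs DMSO baseline, gain direction.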

Assay [12] can be described thus: Tanguay_ZF_120hpf_SOMI_legacy: (Legacy) Oregon State University Tanguay Lab 120 Hour Post-fertilization zebrafish Assay for Somite Malformation (AID 2283647). The procedure, abridged:
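Binary brightfield scoring of somite defects at 120 hpf in 5D wild-type larvae; one dechorionated embryo per well, static exposure from 6 hpf, 28C, sealed and dark. Final DMSO 0.64%; trimethyltin chloride 5uM positive control.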

A short description of assay [13]: Tanguay_ZF_120hpf_PFIN_legacy: (Legacy) Oregon State University Tanguay Lab 120 Hour Post-fertilization zebrafish Assay for Pectoral Fin Malformation (AID 2283648).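 Also: each larva judged yes or no for fin defect by brightfield with dead larvae skipped.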 The procedure, abridged: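 Dechorionated Tropical 5D wild-type zebrafish embryos, one per well, statically exposed from 6 to 120 hpf at 28C with 0.64% DMSO final. Pectoral fin malformation scored present/absent by brightfield at 120 hpf; not scored in dead embryos.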

The nature of assay [14]: Tanguay_ZF_120hpf_CIRC_legacy: (Legacy) Oregon State University Tanguay Lab 120 Hour Post-fertilization zebrafish Assay for Circulatory Malformation (AID 2283651). In short, it runs like this:
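Tropical 5D wild-type embryos, dechorionated with pronase at 4 hpf, were placed singly in wells at 6 hpf and exposed statically at 28C to 120 hpf (0.64% DMSO final). Circulatory malformation was scored present/absent by brightfield microscopy.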

Assay [15] can be described thus: Tanguay_ZF_120hpf_SWIM_legacy: (Legacy) Oregon State University Tanguay Lab 120 Hour Post-fertilization zebrafish Assay for Swim Bladder Malformation (AID 2283654).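 Also: swim bladder malformation in each larva scored yes or no under brightfield.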 In short, it runs like this: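 Dechorionated wild-type Tropical 5D zebrafish embryos, one per well from 6 hpf, were statically exposed at 28C until 120 hpf in 0.64% DMSO. Swim bladder malformation scored as present/absent by brightfield microscopy; not scored in dead larvae.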

A short description of assay [16]: CCTE_Simmons_CellTiterGLO_HEK293T: Viability Assessment in CCTE's Assays for Thyroperoxidase (TPO) Inhibition, Simmons Lab (AID 2283665).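 Also: cells exposed to compound for 24 h before readout; actives reduce ATP signal below DMSO vehicle meaning cytotoxicity.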 The procedure, abridged:
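HEK293T cells in DMEM with 1% FBS were dosed with 8 concentrations (5 nM–87.5 uM final, 0.5% DMSO) for 24 hr at 37C; ATP content was read by CellTiter-Glo luminescence, loss-of-signal versus DMSO, three biological replicates.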

Consider `O=C(NS(=O)(=O)/C=C/c1ccccc1)c1ccc(F)cc1Cl`, for which the result in assay [1], in [2], in assay [3], in assay [4], in [5] and in [6] was inactive. Besides, the call in [7], in assay [8], in assay [9], in [10] and in [11] was inactive.
In the case of `CCCN(C1CCN(C(=O)C2CCNCC2)CC1)[C@@H]1CCc2ccc(OC)cc2C1`, the call in [1], in assay [2], in [3], in [4], in assay [5] and in [6] was inactive. In addition, the compound was classed as inactive in [7], in assay [12], in assay [13], in [8], in [9] and in assay [14]. Also, the outcome in assay [15], in assay [10] and in assay [11] was inactive. Besides, the AC50 in [16] is 18.2 µM (active).
With `CCOC(=O)COc1ccc2c(c1)CC(NCC(O)c1cccc(Cl)c1)CC2` (stereo not drawn), the outcome in assay [1], in assay [2], in assay [3], in [4], in assay [5] and in assay [6] was inactive. Also, the outcome in assay [7], in assay [12], in assay [13], in [8], in assay [9] and in assay [15] was inactive. For the same compound, the outcome in assay [10] was inactive.
For the compound `C=CCCCCCCCCC(=O)O`, the compound was classed as inactive in assay [1], in assay [2], in [3], in assay [4], in assay [6] and in [7]. Further, the compound was called inactive in [12], in [13], in assay [8], in assay [9], in [14] and in [15]. Further, the result in assay [11] was inactive.
Regarding `O=C(O)CC(O)C(=O)O` (stereo not drawn), the outcome in assay [1], in [2], in assay [3], in [4], in [6] and in assay [7] was inactive. The compound was called inactive in [12], in [13], in [8], in assay [9], in assay [14] and in [15]. Further, the call in [10] and in assay [11] was inactive.
With `CCOC(=O)CC(CC(=O)OCC)(OC(C)=O)C(=O)OCC`, the call in [1], in [2], in [3], in assay [5], in [6] and in [7] was inactive. Further, the compound was called inactive in assay [12], in assay [13], in assay [8], in assay [9], in assay [14] and in assay [15].
As for `COc1ccc(-n2nc(C(F)F)cc2-c2ccc(S(C)=O)cc2)cc1` (stereo not drawn), the half-maximal activity concentration (AC50) was 47 µM (active) in assay [1]; 51.6 µM (active) in assay [2]; 40.4 µM (active) in assay [3]; 46.7 µM (active) in assay [4]; 37.7 µM (active) in assay [6]; 40.4 µM (active) in assay [7]. The results for the AC50 in assay [13] and in [8] were 48.1 µM (active) and 12.8 µM (active), respectively. Also, the result in assay [5], in [12], in assay [9], in assay [14], in [15] and in assay [10] was inactive. In assay [11], the compound was classed as inactive.
`CNCc1ccc(NC(=O)c2c[nH]c3c2C(=O)CCC3)cc1`: the call in assay [1], in assay [2], in assay [3], in assay [4], in assay [5] and in assay [6] was inactive. The result in assay [7], in assay [12], in assay [13], in assay [8], in [9] and in assay [14] was inactive. Further, the compound was called inactive in assay [15] and in assay [11].

For the origin of these results see PubChem BioAssay (EPA / NIEHS).
